Source: PubChem BioAssay AID778 (Sanford-Burnham Center for Chemical Genomics, 2007)
In all, about 96,000 compounds went through this assay and about 20,000 (21%) were called active. These entries were drawn from the full list. A number with no mark means an inactive call.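 The calls were made as follows: active = CYP2C19 inhibition above a set limit at 5 µM in the primary screen (cut at about 50% in these data); inactive = the rest.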

Target: Cytochrome P450 2C19 (Homo sapiens) (UniProt P33261)
Test: blockers of cytochrome P450 2C19 activity – biochemical, luminescence, ADME assay, primary screen (AID 778);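 also: plate controls were negative control wells for no effect and 2.5 mM tranylcypromine positive control for full effect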
Conditions: CYP2C19 Supersomes, luciferin-H EGE luminescence, 30 min; at 5 µM; active compounds read high

Chain of Cytochrome P450 2C19 (Homo sapiens) (P33261 whole entry, looked up): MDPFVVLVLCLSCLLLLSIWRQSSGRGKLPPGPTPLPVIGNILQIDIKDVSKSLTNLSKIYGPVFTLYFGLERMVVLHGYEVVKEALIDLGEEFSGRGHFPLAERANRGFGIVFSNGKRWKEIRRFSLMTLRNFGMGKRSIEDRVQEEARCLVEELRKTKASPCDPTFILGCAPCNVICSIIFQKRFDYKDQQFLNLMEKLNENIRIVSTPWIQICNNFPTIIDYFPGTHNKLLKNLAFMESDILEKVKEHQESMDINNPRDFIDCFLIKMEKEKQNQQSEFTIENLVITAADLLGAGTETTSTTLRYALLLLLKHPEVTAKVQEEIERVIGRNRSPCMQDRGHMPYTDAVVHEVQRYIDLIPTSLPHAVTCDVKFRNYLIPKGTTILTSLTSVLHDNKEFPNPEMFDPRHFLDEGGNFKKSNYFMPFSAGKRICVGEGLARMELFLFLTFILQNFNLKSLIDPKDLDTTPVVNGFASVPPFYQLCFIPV

Structure (SMILES)	inhibition
COC(=O)CCSc1cc([N+](=O)[O-])cc2c1c(C1OCCS1)nn2-c1ccccc1 (stereo unspecified)	8.6%
O=C(CN1CCOCC1)Nc1ccc(NC(=O)CN2CCOCC2)c(Cl)c1	-2.2%
CCCc1[nH]nc2c1C(c1ccc(OC)c(Cn3nc(C)c(Br)c3C)c1)C(C#N)=C(N)O2 (stereo unspecified)	8%
COc1cc2[nH]c(=S)n(Cc3ccc(C)o3)c(=O)c2cc1OC	-7.9%
O=C(COc1ccccc1F)NC1CC1	-8.2%
Cc1ccc2nc(Nc3ccccc3O)nc(-c3ccccc3)c2c1	10.3%
Cc1oc2nc(SCC(=O)NCc3cccnc3)nc(N)c2c1C	8%
CC1(C)CC(=O)NC=C(c2ccccc2)C1	23.8%
COc1ccc(C(=O)Nc2nc(-c3ccc(OC)cc3)c(-c3ccc([N+](=O)[O-])cc3)s2)cc1	6.9%
Cc1ccc(SCCC(=O)OCC(=O)Nc2ncc(Cl)cc2Cl)cc1	24%
COc1ccc(-c2n[nH]c(C)c2-c2ccc(OC)c(OC)c2)c(O)c1	98.5% (active)
Cc1cc2ncn(CCCCOc3ccccc3)c2cc1C	40.1%
CCCCn1c(=S)[nH]c2cc(S(=O)(=O)N3CCCCC3)ccc21	25.4%
CCOC(=O)CSc1nnc(NC(=O)c2cccc(S(=O)(=O)N3CCCC3)c2)s1	2.1%
CCCOc1ccccc1C1CC(=O)Nc2cc3c(cc21)OCO3 (stereo unspecified)	99.3% (active)
O=C(Nc1ccccc1C(F)(F)F)c1cc(-c2ccc(O)cc2)on1	6.8%
CCCOC(=O)Nc1ccccc1C(N)=O	5.8%
O=C(Oc1cccnc1)c1cc2ccccc2oc1=O	-9.9%
O=C(CSc1nc2c(cnn2-c2ccc(F)cc2)c(=O)[nH]1)N1CCCCCC1	2.3%
CCCc1ccc(OCC(=O)NNC(=S)NC(=O)c2ccco2)cc1	8.7%
CCOC(=O)C1CCN(c2ncnc3c2oc2ccc(Br)cc23)CC1	43.1%
CCn1cc(C(=O)N2CCN(C3CCCCC3)CC2)c2cc(OC)c(OC)cc2c1=O	13.8%
CCOC(=O)c1cnc(-c2ccccc2)nc1Oc1ccc(C)cc1	35.2%
COC(=O)c1cc(NC(=O)C2C3C=CC(C3)C2C(=O)O)cc(C(=O)OC)c1 (stereo unspecified)	2.5%
CC(C)c1cc(C(N)=O)c(NC(=O)c2cccc(COc3ccc(Br)cc3)c2)s1	5.8%
CCOC(=O)N1CCN(C(=O)c2cn(C)c3ccc(S(=O)(=O)N4CCCC4)cc3c2=O)CC1	-12.6%

Structure (SMILES)	inhibition
COc1ccc(NS(=O)(=O)c2ccc(NC(=O)C(C)(C(F)(F)F)C(F)(F)F)cc2)nn1	-7.1%
CCCOC(=O)Nc1sc2c(c1C(=O)OCC)CCC2	-7.3%
O=C(c1cccs1)N(C(=O)c1cccs1)c1ccccn1	23%
C=CCNc1ncnc2ccc(Br)cc12	20.7%
COc1cc(Cl)c(C)cc1NC(=O)CSc1nnc(-c2ccco2)n1CC(C)C	96.1% (active)
CC(=O)NS(=O)(=O)c1ccccc1	4.6%
O=C(CCc1ccc(S(=O)(=O)NC2CCCCC2)cc1)NCc1ccccc1	63.1% (active)
O=C(COc1ccc(Cl)cc1)NCCSc1ccccc1	14.6%
CC1(C)Cc2c(sc3nc(SCC(=O)NCc4ccccc4)n(-c4ccccc4)c(=O)c23)CS1	1.8%
Cc1ccc(S(=O)(=O)N2CCC(C(=O)N[C@@H](C)C(=O)NCCc3ccccc3)CC2)cc1	10.5%
CCN(CC)CC(=O)Nc1nn(-c2ccccc2)nc1C(N)=O	-19.9%
Nc1nc(Br)c2ccccc2c1-c1ccc(F)cc1	18.7%
COc1ccc(N2C(=O)CCC(C(=O)Nc3ccccn3)C2c2ccc(OC)c(OC)c2)cc1 (stereo unspecified)	28.2%
COc1ccc(C(=O)OCC(=O)NCC2CCCCC2)cc1S(=O)(=O)N1CCCc2ccccc21	-0.1%
CCOC(=O)c1c(NC(=O)CSc2nnc(C)c(=O)[nH]2)sc2c1CCC2	-11.3%
CN(c1nc2ccccc2n2c(-c3ccco3)nnc12)S(=O)(=O)c1ccccc1	1.3%
COc1cc2c(cc1OC)C(c1ccc(C)o1)CC(=O)N2 (stereo unspecified)	-11%
CCOc1ccc(NC(=O)N(CC(C)C)CC(C)C)cc1	11.8%
CCOCCN(C=O)c1cccc(OC)c1	26.6%
Cc1nn(C)c(Oc2ccccc2)c1CCNS(=O)(=O)c1ccc(F)cc1	96.7% (active)
c1ccc2c(NCC3CCCO3)nc(-c3ccncc3)nc2c1 (stereo unspecified)	94.5% (active)
CCCOn1c(-n2nc(C)cc2C)nc2ccccc2c1=O	47.2%
O=C(NCc1ccc(Cl)c(Cl)c1)c1cccnc1	62.7% (active)
S=C1NC(c2ccccc2)=NCN1c1ccc(Br)cc1	52.3% (active)
CN(C)c1cc[n+](Cc2ccccc2)cc1	-3.4%
COc1c(O)cccc1-c1nnn(CCC(=O)OCC(=O)c2ccccc2)n1	19.5%

Structure (SMILES)	inhibition
CN(C(=O)CSc1nc(C2CC2)nc2ccccc12)c1nc(-c2ccccc2)cs1	12.3%
COc1ccc(OC)c(NC(=O)Cn2c(=O)oc3ccccc32)c1	42.2%
CC(=O)Nc1ccc(S(=O)(=O)N2CCC(N(C)CCC(C)C)CC2)cc1	2.5%
CCCc1nc2oc3c(OCC)ncnc3c2c2c1COC(C)(C)C2	-9.9%
O=C1c2ccccc2C(=O)N1c1ccccc1S(=O)C(F)(F)F (stereo unspecified)	6.6%
O=C(CSc1nc(C2CC2)nc2ccccc12)Nc1ccc2c(c1)OCCO2	19.7%
CCC(=O)c1ccc(OCC(O)CN2CC(C)OC(C)C2)cc1 (stereo unspecified)	39.4%
COc1ccc(-c2nn(-c3ccccc3)cc2C(=O)Nc2nc(CC(C)=O)ns2)cc1	-1%
COC(=O)c1ccc(NC(=O)c2ccccc2NS(=O)(=O)c2ccccc2)cc1	41.7%
CC(C)(C)NC(=O)Cn1cnc([N+](=O)[O-])n1	6.1%
C=CCn1c(SCCOc2ccc(OC)cc2)nnc1C(NC(=O)c1ccc(OC)cc1)C(C)C (stereo unspecified)	35.4%
COc1ccc(-c2nc(CS(=O)CC(=O)NCc3cccnc3)c(C)o2)cc1OC (stereo unspecified)	24.2%
O=C(c1cccs1)N1CCN(C(=O)N2CCOCC2)CC1	2.3%
CC(=O)c1ccc(Cc2ncc(C(F)(F)F)cc2Cl)s1	16.5%
Cc1ccc(C)c2[nH]c(=O)c(CCNC(=O)CC(C)C)cc12	29.7%
CCOc1cccc(=O)c2c(C)n(CC3CCCO3)c(C)c12 (stereo unspecified)	92.1% (active)
O=C1c2ccccc2S(=O)(=O)N1CC(O)Cn1c2ccccc2c2ccccc21 (stereo unspecified)	73.4% (active)
CC(c1ccco1)N(C(=O)Nc1ccccc1)C1CCCCC1 (stereo unspecified)	76.2% (active)
CC(C)(C)C(=O)CCN1C(=O)C2(OCCO2)c2ccccc21	30%
O=C(CN1CCN(S(=O)(=O)/C=C/c2ccccc2)CC1)NC(=O)NCc1ccco1	54% (active)
CC1CCC(NS(=O)(=O)c2ccc3c(c2)n(C)c(=O)c(=O)n3C)CC1 (stereo unspecified)	8.2%
COc1cccc2c(=O)n(CC(=O)N3CCCCCC3)ccc12	56.9% (active)
Fc1ccccc1COc1ccccc1CNCc1ccncc1	96.3% (active)
COc1ccc2occ(C(=O)c3ccc(N=C(C)N(C)C)cc3)c2c1	30.2%
CCOc1cc2[nH]c(=S)n(CCCN3CCCC3=O)c(=O)c2cc1OCC	6.7%
O=C(CSc1n[nH]c(-c2cccnc2)n1)Nc1ccnc2ccccc12	15%

Structure (SMILES)	inhibition
COCCCn1c(SCc2cccc(OC)c2)nc2cc(OC)c(OC)cc2c1=N	53.4% (active)
CCn1c(SCC(=O)Nc2nccs2)nnc1-c1ccncc1	66.7% (active)
CCCCCN1CC(O)=C(c2ccccc2)C1=N	-0.3%
CCOc1ccccc1C(=O)NCc1ccco1	14.6%
O=C1OC(c2ccc(Cl)cc2)=N/C1=C\c1cccnc1	33.1%
CS(=O)(=O)c1ccc2c(c1)SC1=NC(=O)/C(=C/c3ccco3)C(=N)N12	8.6%
COc1ccc2c(c1)SC(C)CC2=O (stereo unspecified)	79.6% (active)
CC(CO)N1CCS(=O)(=O)CC1 (stereo unspecified)	-1.3%
COCCNC(=O)CN(C(=O)CCC(=O)Nc1cc(C)on1)c1ccc(C)cc1C	11.8%
CC1CN(C(=O)c2ccc3c(c2)OCO3)OC(c2ccccc2)O1 (stereo unspecified)	74.6% (active)
Cc1noc(C)c1S(=O)(=O)N(CC(=O)Nc1ccc2c(c1)OCCO2)c1ccc(C(C)C)cc1	55.8% (active)
Cc1ccsc1C(C(=O)NC1CCCCC1)N(C(=O)Cc1cccs1)C1CC1 (stereo unspecified)	-2.9%
Cc1cc(=O)oc(C)c1C(=O)NCc1ccc(F)cc1	33.5%
N=c1c2c3c(sc2ncn1N)CCCCC3	-16%
O=C(O)c1cnn2c(C(F)(F)F)cc(-c3ccccc3)nc12	20.2%
CCC(C)n1[nH]c(=O)cc1N (stereo unspecified)	6.5%
O=C(Nc1cccc(-c2nnc(-c3ccccc3)o2)c1)C1CCCO1 (stereo unspecified)	71.9% (active)
O=c1c2ccccc2nc2n1C(CSc1ccc(Cl)cc1)CN2 (stereo unspecified)	18.3%
CSc1ccc(CCNC(=O)C2CCN(c3nnc(-n4cccc4)s3)CC2)cc1	28.8%
COc1ccc(C(=O)CN2C(=O)NC(C)(c3ccc(C)cc3)C2=O)cc1OC (stereo unspecified)	1.3%
CCNC(=S)Nc1cccc(Cl)c1C	48%
Cc1onc(-c2ccccc2Cl)c1C(=O)OCC(=O)c1ccccc1	58.1% (active)
CCCCCCn1c(CN2CCCC(C)C2)nc2c1c(=O)n(C)c(=O)n2C (stereo unspecified)	2.2%
